Most compounds without a hit are left out; they make up all but 4.8% or so of the library.
ATXN2 expr inh: Primary qHTS for Inhibitors of ATXN expression | HEK-293 ATXN2-luciferase reporter, luminescence, 24 h | Potency, µM (top dose mostly 57 µM), hits mostly inhibitors | hit rate 0.72% among 360,000 | AID 1745845, 2022; note: nearly all actives have a fitted effect of over 55% in size
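ATXN2-luciferase reporter cells (luciferase flanked by upstream and downstream ATXN2 gene portions) were treated 24 h at 37 °C with compounds at up to 57 uM. SteadyGlo luminescence gave expression; GF-AFC fluorescence gave viability.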
DRD3 agonist: qHTS of D3 Dopamine Receptor Agonist: qHTS | hit rate 0.58% among 410,000 | D3R DiscoveRx beta-arrestin cells, luminescence, 90 min | max activation, % | D(3) dopamine receptor (Homo sapiens), P35462 | AID 652048, 2013; in the data active = max activation above about 30%
Target sequence (P35462 whole entry, looked up): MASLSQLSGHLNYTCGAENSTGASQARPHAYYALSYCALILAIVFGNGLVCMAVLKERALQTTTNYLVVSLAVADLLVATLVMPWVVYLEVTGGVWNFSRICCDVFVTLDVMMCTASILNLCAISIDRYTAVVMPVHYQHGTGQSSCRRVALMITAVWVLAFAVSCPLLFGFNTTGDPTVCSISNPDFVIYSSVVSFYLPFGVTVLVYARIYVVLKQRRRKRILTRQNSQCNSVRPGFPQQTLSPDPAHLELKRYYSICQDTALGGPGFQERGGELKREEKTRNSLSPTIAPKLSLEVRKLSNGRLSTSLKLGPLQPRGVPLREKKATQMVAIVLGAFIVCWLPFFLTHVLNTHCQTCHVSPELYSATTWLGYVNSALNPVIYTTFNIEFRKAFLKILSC
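Agonist-mode cell screen: cells plated at 1500/well and incubated overnight at 37 °C, then exposed to library compounds for 90 min at 37 °C. Detection reagent was added for 30–60 min at room temperature, and luminescence was read.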
D3 antag: qHTS of D3 Dopamine Receptor Antagonist: qHTS. D(3) dopamine receptor (Homo sapiens), P35462. D3R cells, DiscoveRx beta-arrestin luminescence, antagonist mode; active compounds read low. max response, negative = inhibition, %. hit rate 2.5% among 360,000. AID 652054, 2013; in the data active = max response below about -50%; inconclusive = no clear call, values can overlap the other calls
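Cells expressing the human receptor were seeded at 1500 cells/well, incubated overnight at 37 degrees C in 5% CO2, then exposed to library compounds with dopamine controls for 90 minutes at 37 degrees C before luminescent detection.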
TGFb inhibitor: qHTS for Inhibitors of TGF-b. Potency, µM (highest dose often 46.1 µM), actives largely listed as inhibitors. HepG2 CAGA-GFP TGF-b/SMAD3 reporter, GFP fluorescence, 18 h; TGF-beta stimulated, 500 pg/mL final. hit rate 1.2% among 410,000. AID 588855, 2011; note: nearly all actives have a fitted effect of over 65% in size
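Per well, imaged GFP fluorescence of HEPG2 CAGA-GFP cells gives the signal; cells get compound, then TGF-beta (500 pg/mL final), 18 h at 37 degrees C; %Activity versus -TGF-beta and +DMSO controls.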
HepG2 viability: qHTS for Inhibitors of TGF-b: Cytotox Counterscreen | Potency, µM (titrated, usually from 46.1 µM), most hits filed as cytotoxic | hit rate 0.76% among 410,000 | HepG2 CAGA-GFP viability, ATP luminescence, 18 h
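HepG2 CAGA-GFP cells (1000/well, DMEM with 1% FBS) received compound, then TGF-beta at 500 pg/mL final, and were incubated 18 hours at 37 degrees C. Viability was read by CellTiter-Glo luminescence. Media-only wells were set as complete cell-killing and DMSO as no toxicity.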
S2 tox: Viability Counterscreen for Primary qHTS for Inhibitors of ATXN expression | S2 cells (HEK-293 line with an ATXN2-luciferase reporter) viability, CellTiter-Fluor protease fluorescence, 24 h | Potency, µM (doses to about 56.7 µM), usual class: cytotoxic | hit rate 0.49% among 400,000; note: nearly all actives have a fitted effect of over 40% in size
Numbers stand for hits; – = inactive; ? = inconclusive; · = not tested or not shown. Unless noted, calls come from the whole dose curve; as a rule, active = well fitted curve in the direction sought with a large enough effect; inconclusive = small, poorly fitted or top-dose-only effect, or another doubt; inactive = no such curve, though single readings can be large; an effect the other way counts as inactive or inconclusive.

SMILES | ATXN2 expr inh | DRD3 agonist | D3 antag | TGFb inhibitor | HepG2 viability | S2 tox
CC(O)[C@@H]1NC(=O)[C@H](CCCCN)NC(=O)[C@@H](Cc2c[nH]c3ccccc23)NC(=O)[C@H](Cc2ccccc2)NC(=O)[C@@H](NC(=O)[C@H](N)Cc2ccccc2)CSSC[C@@H](C(=O)N[C@H](CO)[C@@H](C)O)NC1=O (stereo partly specified) | · | – | · | · | · | ·
CCOC(=O)C1CCCN(C(=O)Cn2cnc3c2c(=O)n(C)c(=O)n3C)C1 (stereo unspecified) | – | 32 | – | – | – | –
Cc1ccccc1CN1C(=O)C(O)(CC(=O)c2ccccc2)c2cc(Cl)ccc21 (stereo unspecified) | · | – | · | ? | 20µM | ·
CCC(C)NC(=O)Cn1c(=O)ccc2cc(S(=O)(=O)N3CCCC3)ccc21 (stereo unspecified) | – | – | · | – | – | –
Cc1nc2nc(C)c(NS(=O)(=O)c3ccc(F)cc3)c(=O)n2[nH]1 | – | – | · | – | – | –
CNC[C@@H]1OCc2ccccc2-c2c(n(C)c3ccccc23)C(=O)N([C@H](C)CO)C[C@H]1C | ? | – | – | ? | – | 32µM
COC(=O)c1cc2ccccn2c2c(C(=O)OC)c(C(=O)OC)cc1-2 | – | – | – | – | – | ?
O=C1C=C(c2ccccc2)CC(c2cccs2)C1n1cnc([N+](=O)[O-])c1 (stereo unspecified) | – | – | – | – | – | –
CC1CCN(C(c2ccc(F)cc2)c2sc3nc(-c4ccco4)nn3c2O)CC1 (stereo unspecified) | – | – | · | – | – | –
CCOc1ccccc1CNC(=O)c1cccc(NC(=O)c2nsc3ccccc23)c1 | – | – | · | ? | – | ?
Cc1ccccc1Cn1ccn(-c2ccc(F)c(F)c2)c(=O)c1=O | · | 69 | · | – | – | ·
CN(C)CCn1c(=S)[nH]c2ccccc2c1=O | – | – | – | – | – | –
O=c1c(Br)ccc(Br)cc1Br | 6µM | – | -114 | 1.6µM | 4µM | 7.5µM
O=C(CCN1CCc2ccccc2CC1)c1ccc2c(c1)OCCO2 | ? | – | -94.1 | ? | 1.41µM | ?
Cc1cc(Oc2ccc(C#N)cc2)nc(NCc2ccccc2)n1 | – | – | – | – | 8.9µM | –
CCCCOc1ccc(C(=O)CCN2CCOCC2)cc1 | 18.9µM | – | ? | ? | – | ·
O=C(Nc1ccc(S(=O)(=O)N2CCCC2)cc1)c1ccc(CN2CCc3ccccc3C2)cc1 | ? | – | ? | ? | – | ?
CC1CCN(Cc2cc(=O)oc3cc4c(cc23)CCCC4)CC1 | · | – | -98 | – | – | –
CC(C)(C)n1nnnc1C(c1cccs1)N(Cc1cccnc1)Cc1ccccc1Cl (stereo unspecified) | ? | – | -58 | 18µM | – | ?
O=C(O)Cn1cc(/C=C/[N+](=O)[O-])c2ccccc21 | – | – | – | – | – | ?
Cc1nc2c(C(=O)NCc3ccc4c(c3)OCO4)cnn2c(C)c1Cc1ccc(F)cc1Cl | – | – | – | – | – | ?
COc1ccc(CNC(=O)c2cccn2-c2nnc(N3CCCC3)s2)c(OC)c1 | · | – | · | – | – | ·
CCC(C)NC(=O)c1cccc(NC(=O)c2nsc3ccccc23)c1 (stereo unspecified) | – | – | · | – | – | ?
Cc1nn(C)c(C)c1CNC(=O)c1cnn2c1NC(c1ccccc1)CC2C(F)(F)F (stereo unspecified) | – | – | – | – | – | –
CCc1ccc(C(O)c2ncc(-c3ccc(C(F)(F)F)cc3)[nH]2)cc1 (stereo unspecified) | – | – | – | 15.8µM | – | –
SMILES | ATXN2 expr inh | DRD3 agonist | D3 antag | TGFb inhibitor | HepG2 viability | S2 tox
O=S(=O)(c1ccc(Cl)cc1)N1CCN(C2CCN(Cc3ccccc3)CC2)CC1 | – | – | -63 | – | – | –
C=C(C)COc1ccc(-c2[nH]ncc2-c2ccccc2OC)c(O)c1 | ? | – | -63 | ? | 18µM | ?
Nc1nc2ccccc2cc1-c1cccs1 | – | – | – | – | – | –
COc1ccc(/C=N/NC(=O)c2ccc(O)cc2)cc1CN1CCCc2ccccc21 | – | – | – | 13µM | – | –
COc1ccc(OC)c(C2C3CN(C(C)C)CC=C3C(C#N)=C(N)C2(C#N)C#N)c1 (stereo unspecified) | – | – | -58.5 | – | – | –
COc1ccccc1N1CCN(CCN2C(=O)CC(=C3c4ccccc4-c4ccccc43)C2=O)CC1 | – | – | -76 | – | – | –
COc1ccc(C(=O)NCCc2nc3cc([N+](=O)[O-])ccc3n2C)cc1 | · | – | -113 | – | – | –
CCC(Oc1ccccc1)C(=O)N[C@@H]1C(=O)N2[C@@H]1SC(C)(C)[C@@H]2C(=O)O (stereo partly specified) | · | – | · | · | · | ·
CC(C)C[C@H](NC(=O)c1nc[nH]c1C(=O)NCc1ccc(CNC(=O)OC(C)(C)C)cc1)C(=O)OC(C)(C)C | – | – | – | ? | – | ?
O=C(NCC1Cc2cccc(-c3cnccn3)c2O1)c1ccc(F)c(Cl)c1 (stereo unspecified) | · | · | · | · | · | –
CCOc1ccc(N=Nc2c(=O)[nH]n3c(=O)cc(C)[nH]c23)cc1 | – | – | – | – | – | –
O=C(O[C@H]1[C@H](Cc2ccccc2)NS(=O)(=O)[C@H]2CC3C=C[C@]12O3)c1ccc(Br)cc1 | · | · | · | – | – | ·
Cc1cc(=O)c2c(C)nn(-c3ccccc3)c2[nH]1 | – | – | – | – | 5.6µM | –
COc1ccccc1CNC(=O)C(=O)NCC(c1cccs1)S(=O)(=O)c1ccccc1 (stereo unspecified) | – | – | · | – | – | –
COc1ccc(CNc2nc(NCc3ccc(OC)cc3)c3[nH]cnc3n2)cc1 | – | 56.4 | – | – | – | –
CC1CCN(CCOc2ccc(C(=O)c3ccccc3)cc2)CC1 | – | – | – | – | – | –
COc1ccc(NC(=O)c2oc3ccccc3c2NC(=O)c2ccco2)c(OC)c1 | – | 49 | – | – | – | –
CCCCCCN1C[C@@H](n2cc(C3CC3)nn2)[C@H](O)C[C@@H]1c1ccc(OC)cc1 | ? | – | – | ? | – | 20µM
COc1c(Cl)cc(C(=O)N(Cc2ccc(C)o2)C2CCS(=O)(=O)C2)cc1Cl (stereo unspecified) | – | – | · | – | – | –
C(=C\c1ccccc1)/CN1CCN(C(c2ccnc3ccccc23)c2nnnn2C2CCCC2)CC1 (stereo unspecified) | – | – | – | 10µM | – | ?
N#CCc1ccc(NC(=O)c2ccc(CN3CCc4ccccc4C3)cc2)cc1 | – | – | -53 | – | – | –
COc1ccc(C(=O)C[n+]2ccccc2Cl)cc1 | · | · | · | ? | – | ·
CCc1ccccc1N1CC(c2nc3ccccc3n2Cc2cccc(C)c2)CC1=O (stereo unspecified) | ? | – | · | 6.3µM | – | ?
CN1CCN(c2ccc(NC(=O)c3ccc(-c4ccc(Cl)cc4)o3)cc2)CC1 | ? | – | – | ? | 15.8µM | ·
